# G9a inh – blocks human histone lysine methyltransferase G9a; Q96KQ7; G9a H3K9 monomethylation, AlphaScreen, 2 h; Potency, µM (titrated, usually from 102 µM), without a hit: at the highest dose activity, negative = inhibition, actives largely listed as inhibitors; 350,000 tested, 8.8% active; AID 504332; also: % is scaled to controls: 0 for no effect and ±100 for the full control effect; nearly all actives have a fitted effect of over 75% in size
# Target sequence (Q96KQ7 913-1193 limits assumed): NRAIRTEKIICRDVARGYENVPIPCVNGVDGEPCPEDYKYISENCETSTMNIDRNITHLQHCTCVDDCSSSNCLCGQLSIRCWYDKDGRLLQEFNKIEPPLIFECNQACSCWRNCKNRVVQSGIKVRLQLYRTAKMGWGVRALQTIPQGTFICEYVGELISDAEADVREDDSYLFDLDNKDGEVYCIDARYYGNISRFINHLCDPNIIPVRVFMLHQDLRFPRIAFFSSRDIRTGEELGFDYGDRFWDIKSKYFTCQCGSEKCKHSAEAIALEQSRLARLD
#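 Step 1: enzyme (final 20 nM) with compound, 15 min RT. Step 2: substrate peptide 500 nM and SAM 20 uM, 2 h RT. Step 3: anti-H3K9me1 antibody and AlphaScreen beads, 10 min, then plate read.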
# JMJD2A Tudor inh – blocks the human JMJD2A Tudor domain; O75164; Potency, µM (top dose mostly 114 µM), inactives show at the highest dose activity change, negative = inhibition, usual class: inhibitors; AlphaScreen JMJD2A-Tudor / H3K4me3 peptide binding; 390,000 tested, 4.4% active; also: % is scaled to controls: 0 for no effect and ±100 for the full control effect; nearly all actives have a fitted effect of over 50% in size
# BAZ2B block – BAZ2B (human) inhibition; AlphaScreen BAZ2B-H3K14Ac peptide displacement; Potency, µM (highest dose often 114 µM), for the others: at the highest dose activity change, negative = inhibition, most hits filed as inhibitors; 360,000 tested, 4.4% active; AID 504333; also: % is scaled to controls: 0 for no effect and ±100 for the full control effect; nearly all actives have a fitted effect of over 60% in size
#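 BAZ2B 50 nM plus b-H3(5-23)K14Ac 50 nM, PBS pH 7.4/0.01% Tween-20, 30 min RT; compound added (max 110 uM), 30 min RT; streptavidin donor/Ni-chelate acceptor beads 10 ug/mL final, 20 min dark; AlphaScreen read.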
# Sfp inh – blocks B. subtilis Sfp PPTase activity; Biochemical Sfp PPTase activity, qHTS; Potency, µM, for the others: largest response in the series, negative = inhibition, usual class: inhibitors; 310,000 tested, 3.5% active;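 also: the enzyme is Sfp with the accession as filed and its product quenches rhodamine fluorescence; 0% = enzyme reaction without inhibitor and -100% = no enzyme wells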
#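 Compounds were incubated with enzyme (final 15 nM) for 15 min at room temperature before substrate addition started the reaction. Fluorescence at 525 nm excitation, 598 nm emission was recorded immediately and after 30 minutes.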
# L3MBTL1 block – L3MBTL1 (human) inhibition; Q9Y468; AlphaScreen L3MBTL1–H3K9me1 peptide binding; Potency, µM (highest dose often 57.1 µM), without a hit: top-dose activity, negative = inhibition, actives largely listed as inhibitors; 230,000 tested, 0.66% active; also: % is scaled to controls: 0 for no effect and ±100 for the full control effect; nearly all actives have a fitted effect of over 60% in size
#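 L3MBTL1 (50 nM) pre-complexed 30 min with biotinylated H3(1-15)K9me1 peptide (75 nM), then compounds added for 30 min at room temperature; AlphaScreen streptavidin donor/nickel chelate acceptor beads (10 ug/mL final) read after 30 min dark incubation.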
# HP1b chromo inh – blocks HP1-beta chromodomain binding to methylated histone tails; P83916; AlphaScreen HP1-beta / biotin-H3K9me3 peptide binding; Potency, µM (highest dose often 114 µM), without a hit: top-dose activity change, negative = inhibition, hits mostly inhibitors; 390,000 tested, 0.56% active; AID 540317; also: nearly all actives have a fitted effect of over 70% in size
# Target sequence (P83916 whole entry, looked up): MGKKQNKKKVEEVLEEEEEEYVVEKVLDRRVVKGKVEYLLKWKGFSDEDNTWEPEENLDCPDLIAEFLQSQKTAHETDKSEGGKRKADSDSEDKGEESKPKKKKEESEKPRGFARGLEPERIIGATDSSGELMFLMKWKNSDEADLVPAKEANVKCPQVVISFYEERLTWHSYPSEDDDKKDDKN
#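 AlphaScreen: HP1-beta (50 nM) preformed 30 min with biotin-H3(1-18)K9me3 peptide (50 nM) in PBS pH 7.4, 0.01% Tween-20. Compound added for 30 min at RT, then streptavidin donor/nickel chelate acceptor beads (10 ug/mL) for 30 min.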
# Active calls of the source: *; u = inconclusive; x = no result given; ! = not confirmed by another sample; [ ] = another dose, or the depositor's remark. This is a sample that favours compounds with a hit; in the whole collection about 12% have one here. Calls follow the shape of the dose curve; as a rule, active = well fitted curve in the direction sought with a large enough effect; inconclusive = small, poorly fitted or top-dose-only effect, or another doubt; inactive = no such curve, though single readings can be large; an effect the other way counts as inactive or inconclusive. Potency is read from the fitted curve at half-maximal effect.
SMILES,G9a inh,JMJD2A Tudor inh,BAZ2B block,Sfp inh,L3MBTL1 block,HP1b chromo inh
O=C(NCC#CCOCc1ccccc1)c1ccccc1,50.1µM*,-5.6%,3.6%,-3.3%,5.6%,41.4%
CC(C)(C)NCC(O)c1ccc(O)c(CO)c1 (stereo not given),3.0%[59 µM],x,x,15.4%,x,x
CC(=O)c1cccc(NC(=S)NC(=O)c2cccc(Cl)c2)c1,4.9%,-24.0%,-4.4%,-16.6%,-4.8%,-7.3%
N#Cc1ccc2c(c1)C[C@]1(c3ccsc3)OC3=C(C(=O)OC4(CCCCC4)C3)C2O1,x,x,-13.4%[22.9 µM],2.7%,x,x
O=C(NCCc1csc(-c2cccc(F)c2)n1)c1ccccc1C(F)(F)F,2.8%[59 µM],0.0%,7.2%,x,x,27.1%[57 µM]
Cc1cc(/C(=N/O)C(C)(C)NO)ccc1Cl,u,20µM*,-8.4%,-9.9%,4.1%,-17.9%
CCn1c(=O)cc(C(F)(F)F)[nH]c1=S,25.1µM*,-20.6%,-13.3%,79.4µM*,-0.1%,31.3%
O=C(CC1CC2CCC1C2)NC1CCCCCCC1 (stereo not given),-0.7%,-7.0%,3.5%,12.1%,x,31.0%
COc1ccc(C(=O)C[n+]2cc(Br)cc3ccccc32)cc1[N+](=O)[O-],35.5µM*,79.4µM*,-27.1%,3.8%,x,30.7%
Cc1ccc2nc(/C(C#N)=N/O)[nH]c2c1,-41.4%[12.7 µM],-10.3%[11.4 µM],u,-29.0%,-5.8%,46.7%
O=C1C=CC(=Nc2ccc(F)cc2)O1,x,44.7µM*,x,x,x,22.4µM*
CC(C)(Oc1ccc(Cl)cc1)C(=O)NCc1ccc(S(N)(=O)=O)cc1,44.7µM*,-21.7%,u,16.8%,-13.6%,3.0%
CCc1ccc(C2CC(=O)N(c3cccc(C(F)(F)F)c3)C3=C2C(=O)OC3)cc1 (stereo not given),2.8%[59 µM],-12.7%,-16.8%,x,x,17.9%
O=c1c(C(c2ccccc2)c2c(O)sc3ccccc3c2=O)c(O)sc2ccccc12,u,-8.7%,28.2µM*,12.6%,x,22.1%
CCn1c(C(=O)N2CCC(C(=O)NCCc3ccccc3)CC2)cc2sccc21,u,-8.4%,0.9%,x,x,24.0%
CCCCCn1c(=N)n(CC(O)COc2ccccc2OC)c2ccccc21 (stereo not given),-49.7%,-24.8%,-9.0%,25.1µM*!,5.01µM*,9.1%
CCCN1C(=O)/C(=C\C=C2\N(CC)c3ccccc3C2(C)C)SC1=S,x,8.91µM*,3.55µM*,-24.4%,u,u
COc1ccc(Cl)cc1NC(=O)CC1CCCC1,26.7%,3.4%,22.0%,-1.6%,x,30.3%
Brc1ccc(-c2csc(/N=C/N3CCOCC3)n2)cc1,50.1µM*,-19.0%,-38.8%,6.1%,-1.1%,2.5%
Cc1ccc(CNC(=O)c2cn(C)c(=O)c3c2c2ccccc2n3C)o1,0.5%[12.7 µM],-19.1%,4.9%,22.4µM*,x,-9.3%
COc1cccc(CNCc2ccc(SC)cc2)c1OC,22.4µM*,12.6µM*,u,-18.1%,5.4%,u
CCOc1cccc(C2C(C(=O)c3ccco3)=C(O)C(=O)N2c2nnc(C)s2)c1 (stereo not given),u,u,u,x,-13.4%,32.8%
O=C(NNC(=O)c1cc([N+](=O)[O-])ccc1Cl)c1cccnc1,11.0%,-3.8%,-3.7%,1.9%,x,69.9%
